Test results taken from ChEMBL document CHEMBL4513216, “Probing the Open Global Health Chemical Diversity Library for Multistage-Active Starting Points for Next-Generation Antimalarials” (ACS Infect Dis, 2020).
About 8,600 (12%) of roughly 69,000 compounds showed an effect of 50% or more. The sample as a whole holds a higher share of strong results than the screen did.

What follows are molecules tested on Plasmodium berghei (assay: Screen against P. berghei liver stage (PbLuc), transformed with Luciferase, at 10uM). Settings: tested at 10 uM.
Format: functional, HepG2

Row | Compound | INHIBITION [%]
1 | CC(=O)N1[C@H](Cn2cncn2)C[C@@H]2CN(C(=O)c3ccoc3)CC[C@@H]21 | -22.1
2 | Cn1nccc1C(=O)N1Cc2cc(Cl)ccc2OC2(CCOCC2)C1 | -0.902
3 | COc1cccc(Cn2cccc(C#N)c2=O)c1 | 41.4
4 | COc1cccc(OCC(=O)N2CCOc3ccncc32)c1 | -28.9
5 | COc1ncc(-c2cc(-c3ccn(C)c3)nc(N)c2C#N)cn1 | 29.4
6 | CCN1CC[C@@]2(C(=O)N3CCOCC3)CCN(C(=O)NC)CC[C@@H]12 | -19.6
7 | Cc1n[nH]c(C)c1CN(C)C(C(=O)O)c1ccc2c(c1)OCO2 (stereo not drawn) | 11.2
8 | O=C(CCOc1ccccc1Cl)N1CCN(c2cnccn2)CC1 | -33.7
9 | Cc1csc(C(C)(C)NCc2ncc(-c3ccc(F)cc3)o2)n1 | -46.4
10 | Cc1nc(-c2cccnc2)ncc1C(=O)N1CCC(C(C)N(C)C)CC1 (stereo not drawn) | 70.4
11 | O=C(Nc1cc(F)ccc1OCC1CCCO1)N1CCSCC1 (stereo not drawn) | 41.2
12 | CN(C)C(=O)N1CCC2(CC(=O)N(c3cccc(C#N)c3)C2)C1 (stereo not drawn) | 7.65
13 | O=C1NC2(CCNCC2)CC1c1ccccc1 (stereo not drawn) | 49.7
14 | COc1cccc(CCC2CCCCN2)c1 (stereo not drawn) | 36
15 | Cc1nc(C(C)C)sc1C(=O)N1CCN(C2CN3CCC2CC3)CC1 (stereo not drawn) | -6.91
16 | Cc1ccc(C(CNCc2ncc[nH]2)N2CCOCC2)s1 (stereo not drawn) | 60.3
17 | CNC(=O)[C@@]12CCO[C@@H]1CCN(S(=O)(=O)c1ccc(C)cc1)C2 | 21.8
18 | O=C(CCc1ccsc1)NCC1CCN(c2ccccc2)C1 (stereo not drawn) | 2.74
19 | CCc1ccc(S(=O)(=O)Nc2cc(C(=O)O)ccc2F)s1 | 13.85
20 | CCOc1cc(CN(C)CCC#N)ccc1OC(F)F | 64.1
21 | CC(=O)N1CCN(C(=O)c2sc(-c3ccccc3F)nc2C)CC1 | -10.8
22 | CC(Oc1cc(Cl)cc(Cl)c1)C(=O)NCCS(N)(=O)=O (stereo not drawn) | 34.7
23 | CN1CCCc2cc(CNC(=O)c3ccc(-n4cnnc4)cc3)ccc21 | 37.4
24 | Cc1ccc(CN2CCC3(CC(C(=O)NCC4CC4)=NO3)C2)cc1C (stereo not drawn) | 31.2

Row | Compound | INHIBITION [%]
25 | OCCOc1ccc(NCc2cccc3cccnc23)cn1 | -37.7
26 | Cc1cc(CN2CCCC(Cn3cncn3)C2)on1 (stereo not drawn) | 35.3
27 | Cc1nn(C)c(Cl)c1C1CCCN1Cc1nc(C2CC2)no1 (stereo not drawn) | 37.4
28 | COCCN(Cc1ccoc1)C(=O)CSc1ccc(F)cc1 | 56.5
29 | CCOc1nc2cnccc2n(CC(=O)Nc2ccccc2OC)c1=O | -1.45
30 | COc1cccc2c1OCC(NC(=O)NC1CCN(C3CC3)CC1)C2 (stereo not drawn) | -3.16
31 | O=C(C1=COCCO1)N1CC(Oc2nc3c(C(F)(F)F)cccc3s2)C1 | 81.1
32 | CCC(CN1CCOCC1)n1cncc1-c1ccc2c(c1)CCCN2C (stereo not drawn) | 39.7
33 | COc1cccc(OCCc2nc3c(cc2C(N)=O)CCC3)c1 | 54.8
34 | CCOC(=O)[C@]12CCCN(Cc3ccco3)C[C@H]1CN(S(C)(=O)=O)C2 | 6.67
35 | CCN1CCN(c2ccc(C(=O)NCCOC)cc2F)CC1 | 76.7
36 | CCC(C)C(=O)Nc1ccc2oc(=O)n(CCN(C)C)c2c1 (stereo not drawn) | 56
37 | COCc1ccccc1CNc1nnc(C)c(C)c1C#N | 22.9
38 | COc1nn(C)c2c1CCCN(C(=O)c1ccsc1)C2 | -15.7
39 | Cc1cc(C2CCCN(CCC(=O)N3CCc4ccccc43)C2)n[nH]1 (stereo not drawn) | 1.04
40 | Cc1noc(C)c1C(=O)NCc1cccnc1N(C)C | -25.66
41 | O=C(c1n[nH]cc1Cl)N1CCOCC1 | 39.1
42 | Cc1nc[nH]c1-c1nccn1CCN(C)S(C)(=O)=O | 8.86
43 | Cn1ccc(C(=O)NCCOc2ccc(C(C)(C)C)cc2)cc1=O | 20.3
44 | Cn1cc(N2CCC3(CCCN(Cc4ccoc4)C3)C2=O)cn1 (stereo not drawn) | -2.72
45 | Cc1cccc2c1cnn2CCC(=O)NCc1csc(C2CC2)n1 | 23.6
46 | Cc1ccc(CN2CCNC(C(=O)NC3CC3)C2)cc1C (stereo not drawn) | -2.25
47 | CC(C)CCNC(=O)c1ccc(Cl)c(NS(C)(=O)=O)c1 | 54.4
48 | Cc1cnc(N2CCC3(CCN(Cc4csc(C)n4)C3=O)C2)nc1 (stereo not drawn) | 34

Row | Compound | INHIBITION [%]
49 | O=C(CCc1cccnc1)N1CCCCC1c1ccn2ccnc2n1 (stereo not drawn) | 45.6
50 | COc1cc(N2CCCC3(CCN(c4cccnc4)C3=O)C2)ncn1 (stereo not drawn) | 84.7
51 | CCc1cnc(N2C[C@H]3CCCC(N(C)Cc4ccccn4)[C@H]3C2)nc1 (stereo partly drawn) | 33.1
52 | Cc1ccc(CN2Cc3nnn(C)c3C(COCc3ccccn3)C2)s1 (stereo not drawn) | -37.9
53 | CC(C)Oc1ccccc1OCCN1C(=O)CCNC1=O | 50.5
54 | CC1CCCN(C(=O)c2occc2COc2cccc(C#N)c2)C1 (stereo not drawn) | 35.1
55 | COCc1ccccc1C(=O)N1CCCC1Cn1nc(C)cc1C (stereo not drawn) | -72.745
56 | CN(C)c1cccc(C(=O)N2CCCC2c2ncc3c(n2)CCNC3)c1 (stereo not drawn) | -16.7
57 | CCOCC(=O)Nc1cc(-c2cccc(F)c2F)n[nH]1 | 10.7
58 | COc1ccc(Nc2nc3c(C)nn(C)c3c(=O)n2C)c(C)c1 | 29
59 | CC(=O)N1CCC(Cc2cccc(-c3c(C)noc3C)n2)C1 (stereo not drawn) | 8.53
60 | O=C(c1ccco1)N1CCn2cc(CN3CCCC3)nc2C1 | 25.2
61 | Cc1cccnc1NCCNC(=O)C1CCN(Cc2ccco2)CC1 | 48.4
62 | CC(C)N1CCC(CC(=O)N(C)C(C)c2cncs2)CC1 (stereo not drawn) | -3.58
63 | Cc1oncc1C(=O)N1CC[C@H]2[C@H]1CCN2S(C)(=O)=O | 62.9
64 | O=C(NCc1ccccc1F)NCC(O)c1cccc(F)c1 (stereo not drawn) | -24.3
65 | CN(Cc1cccnc1)Cc1cncc2c1CCN(c1ccccn1)C2 | 51.2
66 | Cc1ccc(NC(=O)NCC2(O)CCCC2)cc1C | -108
67 | O=C(NCCCn1cccn1)NCC(c1ccco1)N1CCCC1 (stereo not drawn) | -49.5
68 | Cc1cccc(CS(=O)(=O)CC(O)Cn2cccn2)c1 (stereo not drawn) | 15.5
69 | Cn1cnnc1C1CCN(C(=O)CCCOCc2ccccc2)CC1 | 43.2
70 | CN(C)[C@H]1CN(C(=O)c2ccc3sc4c(c3c2)CCNC4=O)C[C@@H]1O | -26
71 | c1csc(-c2noc(C3CNC3)n2)c1 | 58.1
72 | Cc1cc(C(=O)N(C)Cc2cccs2)nc(N2CCCC2)n1 | -33.7

Row | Compound | INHIBITION [%]
73 | Cc1ccn(CCC(=O)NC(C)Cc2ccco2)n1 (stereo not drawn) | 24.5
74 | CC1c2ncc(Cn3cncn3)n2CCN1CC1CCOCC1 (stereo not drawn) | -8.28
75 | Cc1cc(NCc2ccc(S(N)(=O)=O)cc2)nc(C)n1 | 41.5
76 | CCc1nc(NCCc2nc(C)c(C)s2)c2cnn(C)c2n1 | 27.6
77 | NC(=O)c1ccccc1-n1cc(-c2cccc(C(=O)O)c2)cn1 | 71.5
78 | CC(C)(C(=O)NCC1CCN(Cc2cccnc2)C1)c1ccccc1 (stereo not drawn) | 6.66
79 | CCC(C(=O)NC1CCCCC1)n1cccc(OC)c1=O (stereo not drawn) | -1.83
80 | CCC(=O)NCC1(O)CCC(C(C)(C)C)CC1 (stereo not drawn) | -5.92
81 | O=C1CCC[C@]2(CN(S(=O)(=O)C3CCCCC3)C[C@H]2c2cccnc2)N1 | -11.4
82 | Cn1ccnc1CN(Cc1ccccn1)Cc1ccccc1Cl | 79.6
83 | COCCN1C[C@@H]2CN(Cc3ccc(C)s3)CCC[C@]2(C(=O)O)C1 | 24.9
84 | COCCN1CCN(Cc2ccco2)Cc2ccc(C)nc21 | 23.1
85 | CCN(CC(O)c1ccc(C)cc1)C(=O)NC(C)C (stereo not drawn) | 17.8
86 | O=C(c1cc[nH]n1)N1CCCC1c1cnccn1 (stereo not drawn) | 31.6
87 | c1cnc(CC2CCN(c3cnccn3)CC2)cn1 | 33.2
88 | CC(c1ccc(F)cc1)n1ccnc1-c1cc2n(n1)CCCNC2 (stereo not drawn) | 58.3
89 | O=C(C1CCOC1)N1CCC2(CCN(Cc3nccs3)CC2)CC1 (stereo not drawn) | 52
90 | CC(c1cccnc1)N(C)Cc1cc(O)c2cc(F)ccc2n1 (stereo not drawn) | 66.8
91 | CN1CC(c2ccccc2)CC2(CCN(C(=O)c3ccccc3)CC2)C1 (stereo not drawn) | 49.4
92 | Cc1cccc(N2CC(c3nnc(N)s3)CC2=O)c1 (stereo not drawn) | 35
93 | c1ccc(OCCNC2CCN(c3ncccn3)CC2)cc1 | -32.6
94 | CCOc1cc(C(=O)N2CCCC2)cc2occc12 | 50.7
95 | O=C(c1ccccc1)N1C[C@@H]2CCCO[C@@H]2[C@H](N2CCOCC2)C1 | 49.7
96 | O=C(Cn1cc(I)cn1)N1CCNC1=O | -28

Row | Compound | INHIBITION [%]
97 | CCc1ccc(-c2cc(C(F)(F)F)nc(N3CCC(N)CC3)n2)cc1 | 91.4
98 | Cc1cnc(C(=O)NC(CN2CCCC2=O)c2ccccc2)cn1 (stereo not drawn) | -15.543
99 | CSc1ccc(CNc2ccccc2CN2CCC(O)CC2)cc1 | -23.1
100 | CC(CS(C)(=O)=O)N(C(=O)CCc1ccc(Cl)s1)C1CC1 (stereo not drawn) | 31.5
101 | CN(Cc1ccccc1Br)C(=O)Cn1nc(-c2ccc(F)cc2)oc1=O | 26.8
102 | CCOC(CC)C(=O)NCCC(=O)N1CCN(c2ccccn2)CC1 (stereo not drawn) | -36.3
103 | Cc1c(CN2CCCC(C(=O)Nc3ccccc3)C2)cc(C#N)n1C (stereo not drawn) | 74
104 | CCC(Nc1cccc(OC)c1)C(=O)NCc1ccc2[nH]c(=O)[nH]c2c1 (stereo not drawn) | -0.27
105 | O=C(C1CC1)N1C[C@H]2CNC[C@@]2(C(=O)NCCCc2ccccc2)C1 | 32.5
106 | CN(C)c1ccc(C2CC(=O)Nc3c2cnn3Cc2ccco2)cc1 (stereo not drawn) | 1.45
107 | NC(=O)Cn1cc(NC(=O)N2CCSCC2)cn1 | -15
108 | Cc1csc2ncnc(N3CCC(Cn4cc(C(C)(C)O)nn4)CC3)c12 | 84.2
109 | CS(=O)(=O)NC[C@@H]1OC[C@H]2CN(Cc3ccccc3)CC[C@H]21 | -54.9
110 | COc1ccc(C2CCCN2c2ccnc(C)c2Cl)c(OC)c1 (stereo not drawn) | 82.2
111 | COc1ccc(Oc2ncccc2NC(=O)N2CCOCC2C)cc1 (stereo not drawn) | 28.7
112 | CC1CN(CC(=O)Nc2ccncc2)CCN1c1nccs1 (stereo not drawn) | 21.6
113 | CC(=O)N1CCC(CCc2ccnc(NC(=O)c3ccccn3)c2)CC1 | 21.95
114 | Cc1nc(C)n(Cc2cccc(NC(=O)NC(C)(CO)C3CC3)c2)n1 (stereo not drawn) | 47.4
115 | Cc1ccc(N2CCCC(NCc3ccc(Cl)o3)C2)nn1 (stereo not drawn) | -12.1
116 | Cc1noc2nc(C3CCN(Cc4ccncc4)CC3)cc(C(F)F)c12 | 44.9
117 | OCCOCc1nnn2c1CN(c1ncccn1)CCC2 | 43.8
118 | CSCC(CCO)Nc1cccc(C(F)(F)F)n1 (stereo not drawn) | 22.8
